The supplement of paper PMC11732987, “Enantioselective OTUD7B fragment discovery through chemoproteomics screening and high-throughput optimisation” (Communications Chemistry, 2025)

Tests used:
Assay in all cases: log2 ratio of Biotin-Ahx-Ub-VS probe labelling (fragment/DMSO); higher = less target engagement (more negative = stronger competition), active = hit call of the paper (q ≤ 0.05, log2 ratio ≤ -1)
Conditions in all cases: compound concentration: 200 uM; treatment time: 3 h
USP19 = target: T1, USP19 (UniProt O94966)
T1 sequence (whole entry): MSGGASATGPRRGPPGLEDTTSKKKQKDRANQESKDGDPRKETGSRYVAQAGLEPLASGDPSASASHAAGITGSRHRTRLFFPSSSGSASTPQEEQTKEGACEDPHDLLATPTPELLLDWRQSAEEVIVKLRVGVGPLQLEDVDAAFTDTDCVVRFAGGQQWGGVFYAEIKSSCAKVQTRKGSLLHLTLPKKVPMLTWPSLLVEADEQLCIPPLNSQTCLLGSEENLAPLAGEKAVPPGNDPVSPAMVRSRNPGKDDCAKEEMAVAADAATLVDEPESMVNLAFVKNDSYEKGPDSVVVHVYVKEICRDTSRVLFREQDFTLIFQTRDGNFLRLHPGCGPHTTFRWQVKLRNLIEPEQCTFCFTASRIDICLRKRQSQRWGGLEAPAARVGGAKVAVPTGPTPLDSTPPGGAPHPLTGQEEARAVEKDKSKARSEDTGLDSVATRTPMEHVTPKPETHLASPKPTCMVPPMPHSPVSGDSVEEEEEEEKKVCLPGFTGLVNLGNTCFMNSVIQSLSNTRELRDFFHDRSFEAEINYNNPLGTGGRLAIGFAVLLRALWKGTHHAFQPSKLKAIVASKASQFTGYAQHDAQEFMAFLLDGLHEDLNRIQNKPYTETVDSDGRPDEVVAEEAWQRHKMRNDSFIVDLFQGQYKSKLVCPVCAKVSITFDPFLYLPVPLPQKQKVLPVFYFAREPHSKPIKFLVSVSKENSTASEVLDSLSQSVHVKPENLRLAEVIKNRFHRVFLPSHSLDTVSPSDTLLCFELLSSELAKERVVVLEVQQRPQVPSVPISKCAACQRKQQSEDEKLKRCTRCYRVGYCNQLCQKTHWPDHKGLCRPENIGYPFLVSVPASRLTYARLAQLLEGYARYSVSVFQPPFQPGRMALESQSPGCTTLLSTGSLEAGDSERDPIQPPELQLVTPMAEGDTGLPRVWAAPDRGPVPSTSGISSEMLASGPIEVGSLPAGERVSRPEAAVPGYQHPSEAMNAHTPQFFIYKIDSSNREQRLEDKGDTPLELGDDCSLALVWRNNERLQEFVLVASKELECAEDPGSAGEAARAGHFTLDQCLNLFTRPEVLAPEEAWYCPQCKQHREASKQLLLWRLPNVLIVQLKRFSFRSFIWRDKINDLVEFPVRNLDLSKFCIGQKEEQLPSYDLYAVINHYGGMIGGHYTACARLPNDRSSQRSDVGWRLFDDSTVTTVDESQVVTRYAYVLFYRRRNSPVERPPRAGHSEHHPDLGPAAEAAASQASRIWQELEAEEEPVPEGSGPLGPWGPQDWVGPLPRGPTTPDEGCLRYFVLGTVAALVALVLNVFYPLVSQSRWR
Method in brief: (§1)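 Fragment (200 µM) or vehicle was incubated for 3 h with triplicate HEK293T lysate samples of 495 µg, which were then treated with Biotin-Ahx-Ub-VS at 0.5 µM final for 1 h. Labelled DUBs were enriched on NeutrAvidin, digested with LysC and trypsin, and analysed by diaPASEF LC-MS/MS. Values are average log2 fragment/vehicle ratios from an unpaired t-test on global-median-normalised Spectronaut label-free quantities, using proteins with ≥2 unique peptides.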

USP24 = USP24 (UniProt Q9UPU5)
USP24, sequence (Q9UPU5 whole entry): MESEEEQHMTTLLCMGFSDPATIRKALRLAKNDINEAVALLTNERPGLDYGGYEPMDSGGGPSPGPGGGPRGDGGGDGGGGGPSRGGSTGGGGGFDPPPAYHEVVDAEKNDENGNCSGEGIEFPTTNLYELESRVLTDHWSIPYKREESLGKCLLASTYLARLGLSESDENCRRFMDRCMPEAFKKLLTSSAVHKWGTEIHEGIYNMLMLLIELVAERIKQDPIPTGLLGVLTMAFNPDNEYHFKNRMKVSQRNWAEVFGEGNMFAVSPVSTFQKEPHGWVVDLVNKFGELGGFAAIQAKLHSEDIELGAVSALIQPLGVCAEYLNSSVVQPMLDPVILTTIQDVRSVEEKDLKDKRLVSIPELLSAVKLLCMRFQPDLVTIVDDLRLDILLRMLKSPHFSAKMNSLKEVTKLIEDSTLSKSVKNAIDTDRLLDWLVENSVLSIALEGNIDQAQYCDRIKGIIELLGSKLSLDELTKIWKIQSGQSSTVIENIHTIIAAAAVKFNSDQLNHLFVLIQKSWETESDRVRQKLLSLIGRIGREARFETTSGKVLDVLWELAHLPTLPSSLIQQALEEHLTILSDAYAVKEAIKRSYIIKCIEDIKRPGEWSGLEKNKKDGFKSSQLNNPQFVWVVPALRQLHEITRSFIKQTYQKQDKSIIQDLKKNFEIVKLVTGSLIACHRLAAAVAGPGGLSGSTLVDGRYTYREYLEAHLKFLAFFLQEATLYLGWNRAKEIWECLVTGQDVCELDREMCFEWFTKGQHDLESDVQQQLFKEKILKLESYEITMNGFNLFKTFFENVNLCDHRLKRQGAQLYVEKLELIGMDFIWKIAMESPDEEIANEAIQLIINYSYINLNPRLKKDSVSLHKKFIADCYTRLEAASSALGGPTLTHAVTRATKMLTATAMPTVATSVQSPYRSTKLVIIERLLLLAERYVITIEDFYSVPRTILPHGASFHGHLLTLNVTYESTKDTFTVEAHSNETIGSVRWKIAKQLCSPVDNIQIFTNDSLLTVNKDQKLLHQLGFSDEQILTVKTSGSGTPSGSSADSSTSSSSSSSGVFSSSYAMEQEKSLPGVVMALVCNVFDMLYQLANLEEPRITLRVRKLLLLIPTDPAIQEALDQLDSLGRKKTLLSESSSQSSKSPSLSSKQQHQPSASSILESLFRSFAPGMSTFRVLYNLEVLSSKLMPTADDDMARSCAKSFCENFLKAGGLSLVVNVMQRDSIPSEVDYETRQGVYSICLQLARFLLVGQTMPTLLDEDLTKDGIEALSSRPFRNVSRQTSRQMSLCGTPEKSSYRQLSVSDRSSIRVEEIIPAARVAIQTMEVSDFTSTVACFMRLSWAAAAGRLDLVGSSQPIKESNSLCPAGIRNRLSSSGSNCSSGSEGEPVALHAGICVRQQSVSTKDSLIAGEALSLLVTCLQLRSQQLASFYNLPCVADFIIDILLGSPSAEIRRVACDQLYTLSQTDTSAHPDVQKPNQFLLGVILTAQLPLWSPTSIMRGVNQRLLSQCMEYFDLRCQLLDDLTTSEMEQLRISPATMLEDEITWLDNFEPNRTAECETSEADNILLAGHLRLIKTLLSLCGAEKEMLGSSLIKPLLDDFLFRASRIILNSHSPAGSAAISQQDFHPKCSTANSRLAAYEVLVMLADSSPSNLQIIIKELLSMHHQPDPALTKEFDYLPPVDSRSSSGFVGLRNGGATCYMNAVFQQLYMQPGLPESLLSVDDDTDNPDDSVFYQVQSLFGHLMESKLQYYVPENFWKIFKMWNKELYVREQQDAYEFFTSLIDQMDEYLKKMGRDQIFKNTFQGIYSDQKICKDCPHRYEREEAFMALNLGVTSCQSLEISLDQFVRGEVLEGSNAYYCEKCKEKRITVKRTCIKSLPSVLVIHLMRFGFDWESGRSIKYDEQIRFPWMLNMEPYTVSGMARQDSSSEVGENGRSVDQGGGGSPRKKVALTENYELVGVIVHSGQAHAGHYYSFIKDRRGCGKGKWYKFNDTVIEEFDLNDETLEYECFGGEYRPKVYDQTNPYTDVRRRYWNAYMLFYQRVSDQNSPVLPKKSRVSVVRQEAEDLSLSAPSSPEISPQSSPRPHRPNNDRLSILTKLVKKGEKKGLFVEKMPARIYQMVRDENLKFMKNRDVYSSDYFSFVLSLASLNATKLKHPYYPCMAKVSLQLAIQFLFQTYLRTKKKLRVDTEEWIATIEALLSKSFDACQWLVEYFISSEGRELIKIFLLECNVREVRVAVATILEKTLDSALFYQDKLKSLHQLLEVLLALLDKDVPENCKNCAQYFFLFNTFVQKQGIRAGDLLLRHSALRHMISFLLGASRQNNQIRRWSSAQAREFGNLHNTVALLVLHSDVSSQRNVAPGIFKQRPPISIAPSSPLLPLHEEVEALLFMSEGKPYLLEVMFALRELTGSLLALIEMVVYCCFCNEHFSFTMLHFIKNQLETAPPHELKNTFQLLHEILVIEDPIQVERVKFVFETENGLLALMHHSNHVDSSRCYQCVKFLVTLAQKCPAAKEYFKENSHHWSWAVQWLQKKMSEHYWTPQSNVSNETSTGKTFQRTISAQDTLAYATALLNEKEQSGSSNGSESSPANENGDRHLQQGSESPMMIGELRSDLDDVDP
Method in brief: as §1

USP25 = target: T2, USP25 (UniProt Q9UHP3)
T2 sequence (whole entry): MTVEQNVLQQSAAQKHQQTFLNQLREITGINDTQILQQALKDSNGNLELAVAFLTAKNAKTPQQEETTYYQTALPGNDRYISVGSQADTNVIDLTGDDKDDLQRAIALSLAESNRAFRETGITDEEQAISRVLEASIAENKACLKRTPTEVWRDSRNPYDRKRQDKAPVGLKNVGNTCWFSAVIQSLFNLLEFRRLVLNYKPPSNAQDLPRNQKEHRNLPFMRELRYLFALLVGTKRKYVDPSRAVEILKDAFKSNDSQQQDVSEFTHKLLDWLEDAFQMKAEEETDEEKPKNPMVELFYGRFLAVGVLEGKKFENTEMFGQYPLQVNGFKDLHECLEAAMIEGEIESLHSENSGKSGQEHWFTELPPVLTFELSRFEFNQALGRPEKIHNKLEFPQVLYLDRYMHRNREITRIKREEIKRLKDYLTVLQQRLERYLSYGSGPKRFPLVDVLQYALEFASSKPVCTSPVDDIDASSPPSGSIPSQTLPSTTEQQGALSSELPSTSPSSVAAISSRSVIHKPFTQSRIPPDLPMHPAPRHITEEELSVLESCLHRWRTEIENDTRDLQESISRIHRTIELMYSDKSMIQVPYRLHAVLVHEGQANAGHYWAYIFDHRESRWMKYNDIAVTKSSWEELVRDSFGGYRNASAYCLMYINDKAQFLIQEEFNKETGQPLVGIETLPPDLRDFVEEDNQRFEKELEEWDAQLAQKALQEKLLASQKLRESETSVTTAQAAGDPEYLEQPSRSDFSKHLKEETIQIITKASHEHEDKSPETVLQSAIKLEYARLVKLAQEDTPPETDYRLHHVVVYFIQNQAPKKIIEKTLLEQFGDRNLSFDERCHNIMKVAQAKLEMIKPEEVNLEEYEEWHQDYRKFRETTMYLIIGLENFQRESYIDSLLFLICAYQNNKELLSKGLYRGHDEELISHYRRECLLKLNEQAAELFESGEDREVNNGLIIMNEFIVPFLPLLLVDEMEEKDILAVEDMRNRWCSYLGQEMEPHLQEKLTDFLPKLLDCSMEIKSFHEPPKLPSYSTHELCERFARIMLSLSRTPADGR
Method in brief: as §1

USP28 = target: T3, USP28 (UniProt Q96RU2)
T3 sequence (whole entry): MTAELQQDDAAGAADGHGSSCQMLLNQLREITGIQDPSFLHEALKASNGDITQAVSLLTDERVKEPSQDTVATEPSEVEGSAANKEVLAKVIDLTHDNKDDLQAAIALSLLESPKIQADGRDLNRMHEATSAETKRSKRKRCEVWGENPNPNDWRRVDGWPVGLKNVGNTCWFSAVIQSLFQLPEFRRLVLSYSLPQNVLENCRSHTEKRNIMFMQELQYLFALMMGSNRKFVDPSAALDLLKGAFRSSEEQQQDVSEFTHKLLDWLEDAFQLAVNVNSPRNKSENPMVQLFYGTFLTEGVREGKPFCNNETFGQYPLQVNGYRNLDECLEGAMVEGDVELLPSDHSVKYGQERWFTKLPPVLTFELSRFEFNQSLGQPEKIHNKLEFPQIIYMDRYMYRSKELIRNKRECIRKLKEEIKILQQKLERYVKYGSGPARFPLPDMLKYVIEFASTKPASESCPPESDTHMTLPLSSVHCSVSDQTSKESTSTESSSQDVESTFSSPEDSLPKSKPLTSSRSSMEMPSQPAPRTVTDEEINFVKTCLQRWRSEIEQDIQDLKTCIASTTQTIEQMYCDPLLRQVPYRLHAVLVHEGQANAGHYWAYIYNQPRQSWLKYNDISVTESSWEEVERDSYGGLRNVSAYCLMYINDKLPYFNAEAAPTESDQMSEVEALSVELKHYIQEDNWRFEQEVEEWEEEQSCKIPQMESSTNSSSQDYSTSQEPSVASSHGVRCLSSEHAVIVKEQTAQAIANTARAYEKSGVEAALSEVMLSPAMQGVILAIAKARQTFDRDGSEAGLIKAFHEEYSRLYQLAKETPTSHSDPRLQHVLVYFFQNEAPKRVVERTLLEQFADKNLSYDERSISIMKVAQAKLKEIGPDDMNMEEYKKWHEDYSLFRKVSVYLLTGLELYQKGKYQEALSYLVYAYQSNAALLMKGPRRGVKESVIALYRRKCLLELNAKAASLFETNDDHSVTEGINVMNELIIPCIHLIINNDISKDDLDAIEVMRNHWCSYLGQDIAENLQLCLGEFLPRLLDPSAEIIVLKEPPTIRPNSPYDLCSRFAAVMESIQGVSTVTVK
Method in brief: as §1

Measured: log2 ratio of Biotin-Ahx-Ub-VS probe labelling

Cl.O=C(CCl)N1CC(c2ccc(Br)cn2)C1
inactive: USP19 -0.658 | USP24 -0.76 | USP25 -0.491 | USP28 -0.738
